Hits are enriched below; roughly 3.5% of the tested compounds scored in any of these assays.
CRE-bla Fsk = Cell signaling CRE-BLA (Fsk stim). CHO CRE-bla reporter (cAMP response element driving beta-lactamase), forskolin EC10, beta-lactamase ratio. Potency, µM (series often up to 38.2 µM), hits mostly activators. 71,000 tested, 2.5% active. AID 662, 2007; active means well fitted activation curve with a large enough effect in the signal ratio, with a control signal flat, not every such curve was filed as active; inconclusive means small, poorly fitted or top-dose-only effect, or effect the other way, or a change in a side signal; the % refers to the signal ratio
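Modulation of forskolin-driven signalling is measured in CHO cells carrying a CRE-controlled beta-lactamase reporter. Cells are stimulated with EC10 NKH 477 in the presence of titrated compound for 3 h at 37 °C, then loaded with CCF4 for 2 h at room temperature.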
HEK293 cAMP ctrl = qHTS Assay for Agonists of the Thyroid Stimulating Hormone Receptor: Activators of Intracellular cAMP Concentrations in Parental HEK 293; 73,000 tested, 2.5% active; Potency, µM (titrated, usually from 57.1 µM), most hits filed as activators; parental HEK293 CNG cAMP sensor, membrane potential fluorescence; AID 938, 2007; further: nearly all actives have a fitted effect of over 55% in size
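Parental HEK 293 cells stably expressing a modified CNG channel (no TSHR) report cAMP rise as membrane depolarization. Membrane potential dye with 100 uM RO 20-1724 was loaded for 60 min at room temperature, then compound added for 30 min; fluorescence read at 590 nm.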
TSHR agonist = qHTS Assay for Agonists of the Thyroid Stimulating Hormone Receptor; Thyrotropin receptor (Homo sapiens), P16473; AID 926, 2007; 73,000 tested, 0.48% active; HEK293-CNG-TSHR cells (CNG channel as cAMP sensor), membrane potential dye, cAMP; Potency, µM (highest dose often 57.1 µM), hits mostly activators; active means well fitted activation curve with a large enough effect in the main read-out, with a control signal flat, not every such curve was filed as active; inconclusive means small, poorly fitted or top-dose-only effect, or a change in a side signal; inactive means no such curve, though single readings can be large or run the other way; reference of the percent scale not stated here;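 further: the control signal comes from parental cells without the receptor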
Target sequence (P16473 whole entry, looked up): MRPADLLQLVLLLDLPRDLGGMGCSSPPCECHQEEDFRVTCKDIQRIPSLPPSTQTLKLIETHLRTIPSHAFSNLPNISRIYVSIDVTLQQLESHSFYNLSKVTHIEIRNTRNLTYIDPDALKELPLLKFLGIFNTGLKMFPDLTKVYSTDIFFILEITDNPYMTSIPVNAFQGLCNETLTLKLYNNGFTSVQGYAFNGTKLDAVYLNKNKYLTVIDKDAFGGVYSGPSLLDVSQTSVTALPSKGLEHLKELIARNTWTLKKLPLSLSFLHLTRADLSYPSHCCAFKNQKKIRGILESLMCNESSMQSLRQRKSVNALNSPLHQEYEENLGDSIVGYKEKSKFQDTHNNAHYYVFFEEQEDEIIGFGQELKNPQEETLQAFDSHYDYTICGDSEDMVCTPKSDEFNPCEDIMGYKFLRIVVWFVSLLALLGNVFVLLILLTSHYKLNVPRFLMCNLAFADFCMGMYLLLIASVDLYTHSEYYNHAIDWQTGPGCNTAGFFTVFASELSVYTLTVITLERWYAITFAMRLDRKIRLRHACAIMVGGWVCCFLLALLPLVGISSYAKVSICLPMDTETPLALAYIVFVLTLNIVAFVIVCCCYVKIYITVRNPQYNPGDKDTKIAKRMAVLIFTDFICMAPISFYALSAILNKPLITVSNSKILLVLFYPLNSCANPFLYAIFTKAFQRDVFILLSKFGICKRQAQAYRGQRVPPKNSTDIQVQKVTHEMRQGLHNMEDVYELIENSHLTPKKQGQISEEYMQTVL
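cAMP rise detected as CNG-channel membrane depolarization by fluorescent dye (emission 590 nm), 30 min after compound, following 60 min dye loading containing 100 uM RO 20-1724 at room temperature. Cells: TSHR/CNG HEK 293, with parental CNG HEK 293 as control.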
Hsp90 Hop PPI = qHTS Assay for Disrupters of an Hsp90 Co-Chaperone Interaction; 71,000 tested, 0.44% active; Potency, µM (titrated, usually from 57 µM); Hsp90 C-terminal peptide / TPR2A (Hop) interaction, human; AID 595, 2007; AlphaScreen TPR2A-His6 binding biotin-Hsp90 C-terminal peptide; active means well fitted curve in either direction with a large enough effect; inconclusive means small, poorly fitted or top-dose-only effect, or another doubt
IkB sig inh = IkB Signaling | ABC-DLBCL IkBa-CBG/CBR dual luciferase ratio, 4 h; response scale: scaled: untreated 0%, proteasome inhibitor 100% | Potency, µM (titrated, usually from 57.1 µM) | 110,000 tested, 0.04% active | AID 445, 2006; active means well fitted curve in the direction sought with a large enough effect in the signal ratio, not every such curve was filed as active; inconclusive means small, poorly fitted or top-dose-only effect, or a change in a side signal; the % refers to the signal ratio;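 further: the direction sought is a rising ratio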
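Luminescence ratio of IκBα-fused green versus native red beetle luciferase in OCI-Ly3 cells, 4 h post-doxycycline with compound; red signal alone, scaled from basal (0%) to zero light (-100%), flagged nonspecific or cytotoxic effects.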
parental cAMP = Confirmation Concentration-Response Assay for Agonists of the Thyroid Stimulating Hormone Receptor: Activators of Intracellular cAMP Concentrations in Parental HEK 293. shares compounds with TSHR agonist. parental HEK293 CNG biosensor, cAMP membrane potential fluorescence. activity change, negative = inhibition, % at 32.9 µM. 150 tested, under 10 active. AID 953, 2007
A number is an active result; . = inactive; ? = inconclusive; / = no result given; [ ] = dose if it differs, or a comment. Unless noted, the call rests on the fitted dose curve; in most records, active means well fitted curve in the direction sought with a large enough effect; inconclusive means small, poorly fitted or top-dose-only effect, or another doubt; inactive means no such curve, though single readings can be large; an effect the other way counts as inactive or inconclusive.

SMILES	CRE-bla Fsk	HEK293 cAMP ctrl	TSHR agonist	Hsp90 Hop PPI	IkB sig inh	parental cAMP
COc1cccc(C(c2nnnn2Cc2ccccc2)N2CCN(C(=O)c3ccco3)CC2)c1OC (stereo not drawn)	.	.	25µM	.	.	.
CCN(C(=O)c1cn(C)c(=O)c2cc(OC)c(OC)cc12)c1cc(C)ccc1C	?	.	.[11.4 µM]	?	.	/
CCNC(=O)C1CCN(S(=O)(=O)c2ccc3c(c2)CCCN3C(C)=O)CC1	/	/	/	/	.	/
Cc1ccc(-c2noc(CSc3nnc(C)n3-c3ccc(C)cc3)n2)cc1	/	/	/	/	.	/
O=C(Nc1ccc(N2CCOCC2)cc1)C1CC1	.	.	.	.	.	.
CCOC(=O)CCN1C(=O)[C@H]2[C@H]3[C@H](O)[C@H](O)C/C(=N/OCC(C)C)[C@H]3CC[C@@H]2C1=O	/	.[11.4 µM]	.[11.4 µM]	/	/	/
COc1ccc2c(C)cc(=O)oc2c1C	?	.	.	.	.	.
CCOc1ccc(N(CC(=O)NCc2cccs2)S(=O)(=O)c2c(C)noc2C)cc1	.	.	32µM	.	.	.
COC(=O)[C@@]1(Cc2ccc(OC)cc2)[C@H]2c3cc(C(=O)N(C)C)n(CCc4c[nH]c5ccc(O)cc45)c3C[C@H]2CN1C(=O)c1ccccc1	.	.[2.29 µM]	.	.	/	/
CC1CCN(S(=O)(=O)c2cccc(C(=O)Nc3ccccn3)c2)CC1	.	.	25µM	.	.	.
COCCNC(=O)C(c1ccc(C)o1)N(C(=O)c1snc(C(N)=O)c1N)c1ccc(C)cc1 (stereo not drawn)	.	.	32µM	.	?	.
Cc1sc2ncnc(-n3cnc4ccccc43)c2c1C	?	.	.	.	?	/
Cc1cc(N)c2ccccc2[n+]1CCCCCCCCCCCCCC[n+]1c(C)cc(N)c2ccccc21	.	.	/	?	?	/
COc1ccc(-c2cc(C(F)F)n3ncc(C(=O)N4CCSCC4)c3n2)cc1	?	?	?	.	.	/
c1csc(CSc2nc3ccccc3s2)c1	.	.	.	?	.	/
COC(=O)NC(c1cccs1)C(C(C)=O)C(=O)OC (stereo not drawn)	/	.[11.4 µM]	.[11.4 µM]	/	/	/
O=S1(=O)N=C(Oc2ccccc2)c2ccccc21	.	.	.	.	.	.
CCC1Oc2ccc(C)cc2N(CC(=O)NCc2cc(OC)ccc2OC)C1=O (stereo not drawn)	.	?	?	.	.	/
COc1cccc(CN2C(=O)CN(C3CCCCC3)C(=O)C2c2ccc(F)cc2)c1 (stereo not drawn)	.	.	13µM	.	.	.
CC(=O)c1ccc(C2C=CC(Oc3ccc(-c4ccccc4)cc3)C(CO)O2)cc1 (stereo not drawn)	/	.[11.4 µM]	.[11.4 µM]	/	/	/
Cc1nc2ccc(Br)cn2c(=O)c1Cl	?	.	.	.	.	.
Nc1nnc(SCC(=O)NCc2ccc3c(c2)OCO3)s1	.	.	.	.	.	/
CC(=O)Oc1ccc(/C=C\C(=O)C[C@@H]2O[C@@H](Oc3cc(OC(C)=O)c4c(c3)O[C@@H](c3ccc(OC(C)=O)cc3)CC4=O)[C@H](OC(C)=O)[C@H](OC(C)=O)[C@@H]2OC(C)=O)cc1	?	.	.	.	.[11.4 µM]	/
Cc1cc(C)c(C)c(OCC(=O)NCc2nc(-c3ccccc3)no2)c1	.	?	?	.	.	/
CC1(C)c2ccccc2N2CC(=O)NC21/C=C/c1ccco1 (stereo not drawn)	.	.	2.5µM	.	.	.
SMILES	CRE-bla Fsk	HEK293 cAMP ctrl	TSHR agonist	Hsp90 Hop PPI	IkB sig inh	parental cAMP
Cc1ccccc1Nc1nc(N)nc(CSc2nnnn2-c2ccccc2)n1	?	?	?	.	.	/
Nc1ccc2c(c1)COc1ccccc1O2	.	.	.	.	.	.
COc1ccc(-c2ccc(-c3noc(C)n3)c(OC)n2)cc1	.	.	3.2µM	.	.	.
CO[C@H]1COC(=O)CCC[C@H](C)[C@H](OC)COC(=O)C/C=C\[C@@H]1C	/	.[11.4 µM]	.[11.4 µM]	/	/	/
Cc1ccc(-n2nc(-c3ccc(N)cc3)cc2N)cc1	?	.	.	.[2.3 µM]	.	.
CC1(c2ccccn2)Nc2ccccc2-c2nc3ccccc3n21 (stereo not drawn)	.	.	16µM	.	.	.
CC(C)(C)c1ccc(S(=O)(=O)NCc2ccc3c(c2)CCN3C(=O)c2ccccc2)cc1	/	/	/	/	.	/
COc1ccc(Br)cc1CNC(=O)C1CCN(S(=O)(=O)N2CCCCC2)CC1	.	.	.	.	.	.
Fc1ccc(-c2nn3c(C4COc5ccccc5O4)nnc3s2)cc1 (stereo not drawn)	.	?	?	.	?	/
COC(=O)[C@@]1(Cc2ccc(F)cc2)[C@H]2c3cc(C(=O)N4CCCC4)n(Cc4cccc5ccccc45)c3C[C@H]2CN1C(=O)c1ccccc1	.	?	?	.	/	/
CCOc1ccc(N(CC(=O)Nc2ccc(C)cc2)S(=O)(=O)c2c(C)noc2C)cc1	.	.	.	.	.	.
CCc1ccc(-c2nc(CN3CCC(C(=O)N4CCN(c5ccccc5)CC4)CC3)c(C)o2)cc1	?	.	.	.	?	.
COc1ccc(S(=O)(=O)NCCC(=O)NCc2ccc(F)cc2)cc1	.	.	/	.	.	.
OC[C@@H]1O[C@H](O)[C@@H](Cl)[C@H](O)[C@@H]1O	.	.	.	.	.	/
Cc1ccccc1NC(=O)CSc1nnc(-c2ccoc2C)n1CCc1ccccc1	.	.	10µM	.	?	.
Cc1nc2ccc(NC(=O)c3ccc(S(=O)(=O)N4CCOCC4)cc3)cc2s1	.	.	.	.	.	?
Cc1ccccc1-n1nc(C)c2cc(C(=O)N3CCN(S(=O)(=O)c4ccc(F)cc4)CC3)sc21	.	.	16µM	.	.	.
Cc1ccc(C)c(Cn2c(C(C)O)nc3ccccc32)c1 (stereo not drawn)	.	.	4µM	.	.	.
Cc1cc(C(C)(C)C)c(OCCCN2CCOCC2)c(C(C)(C)C)c1	.[7.6 µM]	.[11.4 µM]	.[11.4 µM]	.[11 µM]	.[11.4 µM]	/
Cc1cc(-n2c(C)cc(C(=O)CSc3nnnn3-c3ccc(Cl)cc3)c2C)no1	.	.	/	.	.	.
CCOC(=O)[C@@H](O)Cc1cnc2ccccc2n1	.[7.6 µM]	.[11.4 µM]	.[11.4 µM]	.[11 µM]	.[11.4 µM]	/
O=C(COC(=O)C1c2ccccc2Oc2ccccc21)Nc1ccc2c(c1)OCO2	.	.	25µM	.	?	.
O=S(=O)(c1ccccc1)N1CCN(C2CCN(Cc3ccccc3)CC2)CC1	.	.	.	.	.	.
CCCCCn1c(=O)[nH]c2cc(C(=O)NCc3ccc(OC)cc3)ccc2c1=O	/	/	/	/	.	/
COC(=O)c1c(N)n(-c2ccc(OC)c(Cl)c2)c2nc3ccccc3nc12	/	/	/	/	.	/
O=C1[C@H]2[C@H]3[C@H](O)[C@H](O)C/C(=N/OC[C@@H](O)COCc4ccco4)[C@@H]3CC[C@@H]2C(=O)N1C[C@@H]1CCCO1	/	.[11.4 µM]	.[11.4 µM]	/	/	/
CC1(C)c2ccccc2N2CCC(=O)NC21/C=C/c1ccco1 (stereo not drawn)	.	.	3.2µM	.	.	.
Cc1cc(C)c2c(-n3cccc3)c(C(=O)NCCCN3CCCCC3)sc2n1	/	/	/	/	.	/
